Experimental findings from PubChem BioAssay (Tox21) are described below.

Experiment [1] in a line: qHTS assay to identify small molecule antagonists of the sonic hedgehog signaling (Shh) pathway (AID 1259369; calls by dose curve; further: nearly all actives have a fitted effect of over 45% in size; further: potency means the concentration at half of the fitted maximal effect). A digest of the protocol:
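NIH/3T3 stable Gli1-Luc clone, 2,000 cells/well, 4hr settle; cpd + conditioned medium 24hr; Luc reagent 30min RT; luminescence.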
In general terms: In qHTS, concentration-response curves come from the screen itself.

In experiment [2] the target is Estrogen receptor beta (Homo sapiens) (UniProt Q92731). Nature of the experiment: qHTS assay to identify small molecule agonists of the estrogen receptor beta (ER-beta) signaling pathway (AID 1259377; active means well fitted activation curve with a large enough effect in the signal ratio in the repeat runs, not every such curve was filed as active; the % refers to the signal ratio). A digest of the protocol:
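Agonist mode cell assay in GripTite HEK293T cells expressing an ER-beta fusion that drives beta-lactamase from an Upstream Activator Sequence; 16 hr compound exposure at 37C, then 2 h LiveBLAzer B/G FRET substrate at room temperature, fluorescence read-out.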

Experiment [3] in a line: qHTS assay to identify small molecule agonists of the androgen receptor (AR) signaling pathway in the presence of an antagonist - cell viability counter screen (AID 1259379). Further: nearly all actives have a fitted effect of over 25% in size. Further: potency means the concentration at half of the fitted maximal effect. Summed up:
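MDA-kb2 viability measured by CellTiter-Fluor fluorescence in the same wells as the luciferase signal; nilutamide 3.0uM final; 15-point compound titration; 16 hr at 37C.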

Experiment [4] can be described thus: qHTS assay to identify small molecule agonists of the estrogen receptor beta (ER-beta) signaling pathway - cell viability counter screen (AID 1259380). Further: nearly all actives have a fitted effect of over 30% in size. Further: potency means the concentration at half of the fitted maximal effect. Summed up:
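Measured: luminescence from CellTiter-Glo after 30 min at room temperature, added to wells already read for the LiveBLAzer FRET reporter (2 hr substrate); ER-beta-UAS-bla HEK293T cells had 16 hr compound treatment at 37C, 5% CO2.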

A short description of experiment [5]: qHTS assay to identify small molecule antagonists of the estrogen receptor beta (ER-beta) signaling pathway - cell viability counter screen (AID 1259382). Further: series mostly up to about 92 µM; nearly all actives have a fitted effect of over 55% in size. Summed up:
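Readout: luminescence, CellTiter-Glo, same wells as bla assay. System: ER-beta-UAS-bla GripTite HEK293T, 2% charcoal-stripped FBS. Exposure: compounds plus 1nM 17-beta-estradiol, 16 hr, 37C.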

Experiment [6] addresses Estrogen receptor (Homo sapiens) (UniProt P03372). In words: qHTS assay to identify small molecule agonists of the estrogen receptor alpha (ER-alpha) signaling pathway in the presence of an antagonist (AID 1259383; calls by dose curve; further: nearly all actives have a fitted effect of over 15% in size; further: potency means the concentration at half of the fitted maximal effect; on activation: top concentration of the series differs between compounds). Summed up: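 Quantitative HTS confirmation: compounds titrated at 15 concentrations onto estrogen-deprived VM7Luc4E2 cells carrying a four-ERE luciferase construct, with ICI-182,780 present at 10.0nM final. Signal is luminescence after 22hr exposure.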

The nature of experiment [7]: qHTS assay to identify small molecule agonists or antagonists of the thyroid stimulating hormone receptor (TSHR) signaling pathway - wild type cell line counter screen (AID 1259384; calls by dose curve). Summed up: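 Wild-type Hek293 cells, 800/well, 18 h at 37C, then compound with Ro20-1724 for 30 min RT. cAMP by HTRF (cAMP-d2/anti-cAMP cryptate), 1 h RT, fluorescence read. 15 concentrations, triplicates.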

Experiment [8] can be described thus: qHTS assay to identify small molecule agonists of the estrogen receptor alpha (ER-alpha) signaling pathway in the presence of an antagonist - cell viability counter screen (AID 1259386).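 Further: cells exposed to compounds for 22 h at 37 °C before the viability read; nearly all actives have a fitted effect of over 30% in size.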 Further: potency means the concentration at half of the fitted maximal effect. Summed up:
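The test measures whether compounds kill ER-alpha reporter cells (VM7Luc4E2) under antagonist co-treatment (ICI-182,780, 10.0nM). Fluorescence from CellTiter-Fluor is read after a 22hr exposure.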

Experiment [9] addresses Progesterone receptor (Homo sapiens) (UniProt P06401). Nature of the experiment: qHTS assay to identify small molecule agonists of the progesterone receptor (PR) signaling pathway (AID 1346784; calls by dose curve; further: nearly all actives have a fitted effect of over 30% in size; further: potency means the concentration at half of the fitted maximal effect). Summed up: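 Cells (PR-UAS-bla HEK 293T, GripTite) were plated in assay medium containing 2% charcoal-stripped FBS and incubated 6 hr. Test compounds in DMSO were added for 16 hr at 37C. FRET substrate was then loaded for 2 hr at room temperature before fluorescence reading.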

For experiment [10] the target is unchanged. Nature of the experiment: qHTS assay to identify small molecule antagonists of the progesterone receptor (PR) signaling pathway (AID 1346795; active means well fitted inhibition curve with a large enough effect in the signal ratio in the repeat runs, not every such curve was filed as active; the % refers to the signal ratio; further: potency means the concentration at half of the fitted maximal effect). Summed up:
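Antagonist mode: compounds tested against 1 nM (final) promegestone stimulation in HEK293T cells expressing PR-UAS-bla reporter, 16 hr at 37C, 5% CO2; beta-lactamase activity detected via B/G FRET substrate after 2 hr at room temperature.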

A short description of experiment [11]: qHTS assay to identify small molecule antagonists of the progesterone receptor (PR) signaling pathway - cell viability counter screen (AID 1346798). Further: nearly all actives have a fitted effect of over 50% in size. Further: potency means the concentration at half of the fitted maximal effect. Summed up:
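Counter screen for cytotoxicity: viability of PR-UAS-bla HEK293T cells was measured with CellTiter-Glo luminescence following 16 hr compound exposure in the presence of R5020.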

A short description of experiment [12]: qHTS assay to identify small molecule antagonists of the TGF-beta/Smad signaling pathway - cell viability counter screen (AID 1346824). Further: nearly all actives have a fitted effect of over 50% in size. Further: potency means the concentration at half of the fitted maximal effect. Summed up: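 SBE-bla HEK 293T cells, incubated overnight, then compound plus 0.25 ng/mL TGF-beta1 (stock added) for 5 hr at 37 C. Viability was read in the same wells by CellTiter-Glo luminescence after 30 min at room temperature.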

Experiment [13] can be described thus: qHTS assay to identify small molecule agonists of the TGF-beta/Smad signaling pathway - cell viability counter screen (AID 1346829). Further: nearly all actives have a fitted effect of over 45% in size. Further: potency means the concentration at half of the fitted maximal effect. Summed up: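 Compound-treated SBE-bla HEK 293T cells (5 hr, 37 C) were assessed for viability with CellTiter-Glo in parallel with the reporter read.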
A short description of experiment [14]: qHTS assay to identify small molecule agonists of the TGF-beta/Smad signaling pathway (AID 1346859; active means well fitted activation curve with a large enough effect in the signal ratio in the repeat runs, not every such curve was filed as active; the % refers to the signal ratio; further: series mostly up to about 77 µM). Summed up: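 Reporter line: HEK 293T with stably integrated SBE-controlled beta-lactamase. Compound exposure lasts 5 hr at 37 C and 5% CO2; substrate loading follows for 2 hr at room temperature, with emission read at 460 and 530 nm.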
Experiment [15] deals with Thyrotropin-releasing hormone receptor (Homo sapiens) (UniProt P34981). In words: qHTS assay to identify small molecule agonists of the thyrotropin-releasing hormone receptor (TRHR) signaling pathway (AID 1346891; calls by dose curve;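 further: HEK293 cells expressing TRHR with calcium dye readout; series mostly up to about 58 µM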). Summed up: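 Cells: TRHR-Hek293, seeded and incubated 18 h. Dye loading: 2 h at 37 °C. Compound added from DMSO stock by pin tool. Read-out: kinetic calcium fluorescence over 3 min.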
Thyrotropin-releasing hormone receptor (Homo sapiens), sequence (P34981 whole entry, looked up): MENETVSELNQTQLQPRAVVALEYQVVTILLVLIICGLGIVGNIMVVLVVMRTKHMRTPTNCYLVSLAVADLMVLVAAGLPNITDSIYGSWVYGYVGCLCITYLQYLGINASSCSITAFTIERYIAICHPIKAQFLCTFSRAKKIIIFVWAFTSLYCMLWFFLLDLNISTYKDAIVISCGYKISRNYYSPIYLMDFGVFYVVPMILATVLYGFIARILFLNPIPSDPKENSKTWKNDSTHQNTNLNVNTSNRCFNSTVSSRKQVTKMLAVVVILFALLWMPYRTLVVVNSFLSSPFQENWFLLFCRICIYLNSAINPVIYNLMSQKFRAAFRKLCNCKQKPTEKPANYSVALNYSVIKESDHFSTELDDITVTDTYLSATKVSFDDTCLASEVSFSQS

Experiment [16] has as its target Estrogen receptor beta (Homo sapiens) (UniProt Q92731). Nature of the experiment: qHTS assay to identify small molecule antagonists of the estrogen receptor beta (ER-beta) signaling pathway (AID 1259378; active means well fitted inhibition curve with a large enough effect in the signal ratio in the repeat runs, not every such curve was filed as active; the % refers to the signal ratio; further: potency means the concentration at half of the fitted maximal effect). Summed up:
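ER-beta-UAS-bla HEK293T cells in 2% charcoal-stripped FBS medium treated with compound plus 1nM final 17-beta-estradiol for 16 hr at 37C. Beta-lactamase reporter read by FRET substrate fluorescence after 2 hours at room temperature.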

In experiment [17] the target is Thyrotropin-releasing hormone receptor (Homo sapiens) (UniProt P34981). In words: qHTS assay to identify small molecule antagonists of the thyrotropin-releasing hormone receptor (TRHR) signaling pathway (AID 1346877; active means well fitted inhibition curve with a large enough effect in the repeat runs, not every such curve was filed as active; further: series mostly up to about 51 µM). Summed up: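 Overnight-plated (18 h, 37 °C) HEK293 cells expressing TRHR were dye-loaded 2 h, treated with compound, then stimulated with TRH at 1 nM final. Fluorescence intensity was captured every second for 3 min.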

A short description of experiment [18]: qHTS assay to identify small molecule agonists of the progesterone receptor (PR) signaling pathway - cell viability counter screen (AID 1346799; calls by dose curve; further: nearly all actives have a fitted effect of over 45% in size; further: potency means the concentration at half of the fitted maximal effect). Summed up: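 Cells (PR-UAS-bla HEK293T) are plated at 3,000/well in 2% charcoal-stripped FBS medium, rested 6 hr, dosed and incubated 16 hr at 37C. CellTiter-Glo is then added and luminescence measured after 30 min at room temperature.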

The target in experiment [19] is Thyrotropin receptor (Homo sapiens) (UniProt P16473). Nature of the experiment: qHTS assay to identify small molecule antagonists of the thyroid stimulating hormone receptor (TSHR) signaling pathway (AID 1259385; calls by dose curve; further: nearly all actives have a fitted effect of over 20% in size). Summed up:
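TSHR-HEK293 cells (800/well) plated 18 h, then compounds with Ro20-1724 and TSH at 1.5 ng/mL final, 30 min at room temperature. cAMP quantified by HTRF (cAMP-d2/anti-cAMP-cryptate, 1 h); 15 concentrations in triplicate.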

Inconclusive results are not listed. Activity calls are given as the source filed them. Unless noted, the call rests on the fitted dose curve; in most records, active means well fitted curve in the direction sought with a large enough effect in the repeat runs; inconclusive means weak or mixed curves; inactive means no such curve, though single readings can be large; an effect the other way counts as inactive or inconclusive.

Progesterone receptor (Homo sapiens), sequence (P06401 whole entry, looked up): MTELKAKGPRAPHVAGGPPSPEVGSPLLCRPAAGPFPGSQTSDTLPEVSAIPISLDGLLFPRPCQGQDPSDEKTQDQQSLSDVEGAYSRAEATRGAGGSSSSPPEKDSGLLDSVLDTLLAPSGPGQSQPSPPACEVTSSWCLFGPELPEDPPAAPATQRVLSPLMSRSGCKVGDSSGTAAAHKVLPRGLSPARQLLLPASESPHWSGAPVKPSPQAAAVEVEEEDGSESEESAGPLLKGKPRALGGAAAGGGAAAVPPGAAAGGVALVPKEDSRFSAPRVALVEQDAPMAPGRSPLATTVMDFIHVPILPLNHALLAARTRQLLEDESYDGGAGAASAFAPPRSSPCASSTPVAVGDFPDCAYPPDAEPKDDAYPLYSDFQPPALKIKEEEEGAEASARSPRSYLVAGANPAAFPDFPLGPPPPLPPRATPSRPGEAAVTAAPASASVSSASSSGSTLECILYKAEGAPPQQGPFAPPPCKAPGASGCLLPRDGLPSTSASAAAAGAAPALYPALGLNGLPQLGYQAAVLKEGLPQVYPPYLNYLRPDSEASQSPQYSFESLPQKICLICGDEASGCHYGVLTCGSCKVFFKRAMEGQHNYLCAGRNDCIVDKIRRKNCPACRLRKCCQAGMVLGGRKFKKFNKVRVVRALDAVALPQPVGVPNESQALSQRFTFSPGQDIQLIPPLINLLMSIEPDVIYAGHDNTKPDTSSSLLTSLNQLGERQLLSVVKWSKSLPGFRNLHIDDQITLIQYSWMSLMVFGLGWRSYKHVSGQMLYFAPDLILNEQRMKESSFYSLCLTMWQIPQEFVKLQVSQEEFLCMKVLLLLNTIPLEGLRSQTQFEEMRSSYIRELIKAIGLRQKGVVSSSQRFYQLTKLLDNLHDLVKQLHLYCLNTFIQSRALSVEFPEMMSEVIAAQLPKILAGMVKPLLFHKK
Thyrotropin receptor (Homo sapiens), sequence (P16473 whole entry, looked up): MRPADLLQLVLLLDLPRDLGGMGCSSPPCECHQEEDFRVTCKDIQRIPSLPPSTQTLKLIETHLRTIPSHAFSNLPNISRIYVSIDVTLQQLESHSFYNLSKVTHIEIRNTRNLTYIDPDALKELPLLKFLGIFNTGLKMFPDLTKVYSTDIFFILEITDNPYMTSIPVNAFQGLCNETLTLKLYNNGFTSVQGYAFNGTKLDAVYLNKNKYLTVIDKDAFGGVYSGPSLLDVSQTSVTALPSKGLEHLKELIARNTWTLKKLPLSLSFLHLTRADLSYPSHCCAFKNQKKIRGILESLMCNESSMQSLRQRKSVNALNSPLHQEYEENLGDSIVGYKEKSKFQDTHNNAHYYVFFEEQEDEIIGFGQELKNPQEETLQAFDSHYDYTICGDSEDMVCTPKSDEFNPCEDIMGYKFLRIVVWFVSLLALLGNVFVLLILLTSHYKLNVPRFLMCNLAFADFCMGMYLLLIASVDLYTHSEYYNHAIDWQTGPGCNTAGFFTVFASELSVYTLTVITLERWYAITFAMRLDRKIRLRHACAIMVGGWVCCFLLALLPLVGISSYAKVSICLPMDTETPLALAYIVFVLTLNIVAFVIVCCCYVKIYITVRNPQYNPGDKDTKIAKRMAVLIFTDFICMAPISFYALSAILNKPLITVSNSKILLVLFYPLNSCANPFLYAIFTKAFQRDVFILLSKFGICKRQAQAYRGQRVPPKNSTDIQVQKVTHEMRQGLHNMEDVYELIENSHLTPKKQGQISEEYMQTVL
Estrogen receptor beta (Homo sapiens), sequence (Q92731 whole entry, looked up, the tested form may be a part): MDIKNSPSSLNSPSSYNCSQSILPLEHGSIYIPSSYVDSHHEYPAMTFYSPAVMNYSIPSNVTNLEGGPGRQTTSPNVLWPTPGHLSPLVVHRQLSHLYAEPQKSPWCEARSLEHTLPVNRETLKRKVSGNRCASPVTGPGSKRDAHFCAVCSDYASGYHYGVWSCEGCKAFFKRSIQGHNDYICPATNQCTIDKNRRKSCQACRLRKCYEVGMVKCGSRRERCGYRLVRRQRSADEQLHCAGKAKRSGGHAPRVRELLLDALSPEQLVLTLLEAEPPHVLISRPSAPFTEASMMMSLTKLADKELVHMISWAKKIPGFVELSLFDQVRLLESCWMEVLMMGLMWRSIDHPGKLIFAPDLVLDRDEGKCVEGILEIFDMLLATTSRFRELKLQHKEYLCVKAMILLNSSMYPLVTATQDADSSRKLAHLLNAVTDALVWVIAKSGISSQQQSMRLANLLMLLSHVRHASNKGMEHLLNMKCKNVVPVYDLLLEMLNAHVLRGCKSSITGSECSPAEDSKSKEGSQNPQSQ
Estrogen receptor (Homo sapiens), sequence (P03372 whole entry, looked up): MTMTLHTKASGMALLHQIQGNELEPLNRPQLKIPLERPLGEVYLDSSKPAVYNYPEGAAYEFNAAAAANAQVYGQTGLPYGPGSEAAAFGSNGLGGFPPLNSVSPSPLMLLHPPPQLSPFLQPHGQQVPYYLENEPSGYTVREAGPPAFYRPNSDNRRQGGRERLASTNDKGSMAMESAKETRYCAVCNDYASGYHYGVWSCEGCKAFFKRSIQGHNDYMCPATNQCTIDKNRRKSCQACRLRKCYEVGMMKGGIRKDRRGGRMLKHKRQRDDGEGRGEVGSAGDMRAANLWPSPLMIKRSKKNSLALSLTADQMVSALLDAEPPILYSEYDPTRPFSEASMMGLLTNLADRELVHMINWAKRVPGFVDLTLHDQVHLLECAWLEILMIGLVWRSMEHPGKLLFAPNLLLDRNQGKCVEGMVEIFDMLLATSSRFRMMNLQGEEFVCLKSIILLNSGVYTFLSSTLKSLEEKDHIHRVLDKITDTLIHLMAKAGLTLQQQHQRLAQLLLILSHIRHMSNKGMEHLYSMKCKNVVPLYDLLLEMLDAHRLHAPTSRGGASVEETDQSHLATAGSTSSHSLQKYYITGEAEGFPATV

Regarding `CCC(C)(C)OC`, the Potency entry in [1], in experiment [2], in experiment [3], in experiment [4], in [5] and in [6] was “inactive” in each case. Besides, the Potency entry in experiment [8], in [9], in [10], in [11], in experiment [12] and in experiment [13] was “inactive” in each case. Besides, the Potency result in experiment [14] and in [15] was “inactive” each time. The compound was called inactive in experiment [7].

Consider `CC(C)(C)CC(=O)OCC(=O)[C@@]1(O)CC[C@H]2[C@@H]3CCC4=CC(=O)C=C[C@]4(C)[C@H]3[C@@H](O)C[C@@]21C`, for which the Potency in [1] is 6.68 µM (active); in experiment [16], 26.6 µM (active); in experiment [4], 8.41 µM (active); in [10], 21.1 µM (active). Moreover, the Potency entry in experiment [2], in [3], in [6], in [8], in experiment [9] and in experiment [12] was “inactive” each time. Moreover, the Potency entry in experiment [13], in experiment [14] and in experiment [15] was “inactive” each time. For the same compound, the compound was classed as inactive in experiment [7] and in experiment [17].

Take `O=C(O)C[C@H](NC(=O)OCc1ccccc1)C(=O)O`: the Potency entry in [1], in [2], in experiment [3], in experiment [4], in experiment [5] and in experiment [6] was “inactive” each time. Also, the Potency entry in experiment [8], in experiment [9], in [10], in experiment [11], in [18] and in experiment [12] was “inactive” each time. Moreover, the Potency entry in experiment [14] and in experiment [15] was “inactive” each time. The compound was classed as inactive in experiment [7] and in [17].

For `CC(=O)OCCN(CCOC(C)=O)c1ccc(N=Nc2ccc([N+](=O)[O-])cc2C#N)cc1`, the Potency in experiment [1] is 30.6 µM (active); in experiment [3], 54.5 µM (active); in experiment [8] it was 54.5 µM (active). Also, the Potency entry in [2], in [5], in experiment [9], in experiment [10], in [11] and in [12] was “inactive” in each case. Further, the Potency entry in experiment [13], in experiment [14] and in [15] was “inactive” throughout. The compound was classed as inactive in experiment [7] and in experiment [17].

As to `O=c1cc(-c2ccccc2)oc2ccc3ccccc3c12`, the Potency in experiment [1] was 5.45 µM (active); in [4] it was 24.3 µM (active); in experiment [6], 0.686 µM (active); in [11] it was 21.7 µM (active); in [18] it was 19.3 µM (active); in experiment [12], 13.8 µM (active). Besides, the Potency in experiment [13] is 13.8 µM (active). In addition, the Potency entry in [2], in [16], in experiment [3], in experiment [8], in [9] and in experiment [10] was “inactive” each time. In experiment [15], the Potency entry is “inactive”.

Turning to `Cc1ccc(CO)cc1`, the Potency result in experiment [1], in experiment [2], in experiment [3], in [4], in [5] and in [6] was “inactive” each time. In addition, the Potency result in experiment [19], in [8], in [11], in experiment [12], in [14] and in [15] was “inactive” in each case. Also, the call in [7] and in experiment [17] was inactive. For the same compound, the Potency in experiment [9] is 17.4 µM (active).

`CCCCCC[C@@H](O)C/C=C\CCCCCCCC(=O)O`: the Potency entry in experiment [1], in experiment [2], in experiment [3], in experiment [8], in [9] and in experiment [10] was “inactive” in each case. The Potency entry in experiment [12], in [13], in experiment [14] and in experiment [15] was “inactive” each time. Further, the result in experiment [7] and in [17] was inactive.

With `OC[C@H]1O[C@@H](n2cnc3c(=S)nc[nH]c32)[C@H](O)[C@@H]1O`, the Potency result in [1], in [2], in [3], in experiment [6], in [19] and in experiment [8] was “inactive” each time. For the same compound, the Potency result in experiment [9], in experiment [14] and in experiment [15] was “inactive” each time. The Potency in experiment [4] was 2.11 µM (active). The result in experiment [7] and in experiment [17] was inactive.

`O=C(O)CCc1nc(-c2ccccc2)c(-c2ccccc2)o1`: the Potency result in experiment [1], in [2], in experiment [3], in experiment [5], in experiment [6] and in experiment [19] was “inactive” throughout. The Potency result in experiment [8], in [9], in experiment [10], in [11], in experiment [12] and in experiment [13] was “inactive” in each case. For the same compound, the Potency entry in experiment [14] and in [15] was “inactive” each time. Moreover, the compound was classed as inactive in [17].
